# Inconclusive results are not listed. Calls of active or inactive are those of the source. The call rests on the fitted dose curve; in most records, active means well fitted cell-killing curve with a large enough effect; inconclusive means small, poorly fitted or top-dose-only effect; inactive means flat fitted curve, though single readings scatter.
# Assay: Compound cytotoxicity measured by an ATP content assay as a counter-screen for lead compounds in human iPSC derived neural progenitor cells (hNPCs)
# Conditions: human iPSC-derived NPC viability, ATP luminescence; series mostly up to 46.1 µM; activity, negative = cytotoxicity: at the top concentration
# Method in brief: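 hNPCs (human iPSC-derived) seeded 16–20 h, then exposed to compound for 6, 24 or 72 h at 37 C. ATP-content luminescence read after 10 min at room temperature; cytotoxicity expressed as percent inhibition of viability.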
SMILES,"activity, negative = cytotoxicity",Potency
O=C1NC(=O)C(=Cc2ccc(-c3ccc(F)cc3)o2)S1,-16.4% (inactive),
Cc1nc(N)sc1-c1ccnc(Nc2ccc(N3CCOCC3)cc2)n1,-15% (inactive),
Cc1ccc(C(=O)c2ccc(CC(=O)O)n2C)cc1,-10.8% (inactive),
CC1=C(CO)C(=O)O[C@@H]([C@@H](C)[C@H]2CC[C@H]3[C@@H]4C[C@H]5O[C@]56[C@@H](O)C=CC(=O)[C@]6(C)[C@@H]4CC[C@]23C)C1,4.61% (inactive),
O=C(OCc1ccccc1)c1ccc(O)cc1,-20.5% (inactive),
CC(=O)Oc1cccc2c1C(=O)c1c(OC(C)=O)cc(C(=O)O)cc1C2=O,-0.702% (inactive),
O=C(O)c1cccc(-c2noc(-c3ccccc3F)n2)c1,,5.48 µM (active)
COc1ccc(CC2=NN3C([C@@H](CCc4ccccc4)[C@@H](C)O)=NC(C)C3C(=O)N2)cc1OC (some centres not stated),1.03% (inactive),
CN(C)CCCSc1ccccc1NC(=O)/C=C/c1ccccc1,-14.6% (inactive),
Nc1ccc2c(c1)CN1C(=O)c3ccccc3C1=N2,,6.73 µM (active)
O=C1c2ccccc2C(=O)c2c1ccc(O)c2O,-12.2% (inactive),
O=C1C(Cl)=C(NCCN2CCOCC2)C(=O)c2ncccc21,,1.73 µM (active)
Cc1csc(NC(=O)c2sc3nc4c(c(C(F)(F)F)c3c2N)CCC4)n1,,1.95 µM (active)
C=CCCCCCCCCC(=O)O,2.42% (inactive),
COc1ccc(-c2cc(=S)ss2)cc1,-12.4% (inactive),
CC(C)(C)COc1ccc(-n2cc(C(=O)O)cn2)cc1C#N,-9.53% [at 88.3 µM] (inactive),

SMILES,"activity, negative = cytotoxicity",Potency
O=C(Nc1ccc(C(=O)O)c(O)c1)c1ccccc1,-7.98% (inactive),
O=C(O)CCC(=O)c1ccc(-c2ccccc2)cc1,7.43% (inactive),
O=C(Oc1ccccc1)c1cccc(C(=O)Oc2ccccc2)c1,-3.83% [at 96.3 µM] (inactive),
O[C@@H](COc1cccc2ncccc12)CN1CCN(C2c3ccccc3[C@@H]3[C@H](c4ccccc42)C3(F)F)CC1 (some centres not stated),-12.7% (inactive),
CN1CC(=O)N2C(Cc3c([nH]c4ccccc34)[C@H]2c2ccc3c(c2)OCO3)C1=O (some centres not stated),-8.64% (inactive),
O=C(O)Cc1ccc(-c2ccccc2)cc1,0.151% (inactive),
O=c1oc2cc(O)ccc2s1,-10.4% (inactive),
Oc1cc(O)cc(/C=C/c2ccc(O)c(O)c2)c1,,7.74 µM (active)
O=C(Nc1ccc([N+](=O)[O-])cc1Cl)c1cc(Cl)ccc1O,,8.69 µM (active)
CC(C)OC(=O)CCCC=CC[C@@H]1[C@H](C=C[C@@H](O)COc2cccc(C(F)(F)F)c2)[C@H](O)C[C@@H]1O,-18.9% (inactive),
NC(N)=NN=C(/C=C/c1ccc([N+](=O)[O-])o1)/C=C/c1ccc([N+](=O)[O-])o1,,1.95 µM (active)
CC(=Cc1ccccc1)C=C1SC(=S)N(CC(=O)O)C1=O,-12.6% (inactive),
CCCCCCCC/C=C/C(=O)O,-7.84% (inactive),
CC(=O)OC(C)OC(=O)C(C)c1ccc(-c2ccccc2)c(F)c1 (configuration not stated),-2.32% (inactive),
Nc1ncnc2c1ncn2[C@@H]1O[C@@H](CO)[C@H](O)[C@H]1O,-7.22% [at 23.8 µM] (inactive),
CCC(C)SSc1ncc[nH]1 (configuration not stated),,19.5 µM (active)

# — PubChem BioAssay AID1224860 (National Center for Advancing Translational Sciences (NCATS), 2016)
